# High-throughput results from PubChem.
# hERG WT inh – qHTS for Inhibitors of KCHN2 3.1: Wildtype qHTS. U2OS, BacMam KCNH2, thallium flux FluxOr; stronger effect = lower value. activity change, % at 1.84 µM. actives 0.37% (n = 340,000). Voltage-gated inwardly rectifying potassium channel KCNH2 (Homo sapiens), Q12809. AID 720551, 2013;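 active = maximum activity change below -70%; inconclusive = maximum activity change between -70% and -50%; inactive = maximum activity change above -50%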; also: % is scaled to controls: 0 for no effect and ±100 for the full control effect
# Target sequence (Q12809 whole entry, looked up): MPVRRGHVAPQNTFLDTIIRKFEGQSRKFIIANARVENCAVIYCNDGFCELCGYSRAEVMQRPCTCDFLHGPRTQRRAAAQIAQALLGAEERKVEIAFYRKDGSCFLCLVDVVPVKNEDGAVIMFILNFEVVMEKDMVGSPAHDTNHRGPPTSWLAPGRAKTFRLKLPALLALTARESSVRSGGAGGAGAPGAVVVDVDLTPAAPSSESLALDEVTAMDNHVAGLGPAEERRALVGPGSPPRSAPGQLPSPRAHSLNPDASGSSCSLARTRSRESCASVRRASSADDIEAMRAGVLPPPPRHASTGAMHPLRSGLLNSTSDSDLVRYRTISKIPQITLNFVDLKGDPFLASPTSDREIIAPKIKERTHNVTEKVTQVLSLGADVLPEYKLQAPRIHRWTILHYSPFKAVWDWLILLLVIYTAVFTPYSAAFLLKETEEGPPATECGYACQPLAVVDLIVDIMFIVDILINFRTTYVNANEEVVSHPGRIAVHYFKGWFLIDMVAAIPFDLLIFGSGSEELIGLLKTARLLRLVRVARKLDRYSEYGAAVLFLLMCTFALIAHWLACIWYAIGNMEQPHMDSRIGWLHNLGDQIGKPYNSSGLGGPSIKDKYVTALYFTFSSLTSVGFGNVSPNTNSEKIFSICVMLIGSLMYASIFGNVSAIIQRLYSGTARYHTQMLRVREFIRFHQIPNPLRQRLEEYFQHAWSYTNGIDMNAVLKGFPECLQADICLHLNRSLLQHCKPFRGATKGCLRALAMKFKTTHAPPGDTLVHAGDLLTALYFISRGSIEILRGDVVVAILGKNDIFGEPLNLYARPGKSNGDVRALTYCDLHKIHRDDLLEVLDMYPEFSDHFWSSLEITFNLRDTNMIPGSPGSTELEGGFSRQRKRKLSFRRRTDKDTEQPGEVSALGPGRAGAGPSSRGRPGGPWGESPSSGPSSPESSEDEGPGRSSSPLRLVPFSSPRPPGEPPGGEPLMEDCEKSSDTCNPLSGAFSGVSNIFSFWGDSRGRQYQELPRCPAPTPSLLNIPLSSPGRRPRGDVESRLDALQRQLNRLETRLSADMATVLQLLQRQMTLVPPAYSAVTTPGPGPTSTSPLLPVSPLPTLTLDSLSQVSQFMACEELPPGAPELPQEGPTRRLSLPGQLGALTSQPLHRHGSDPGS
#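 U2OS cells transduced with wild-type KCNH2 virus are loaded with FluxOr dye for 45 min, and thallium flux is measured in kinetic reads before and after stimulation buffer. Rate constants are normalized to DMSO controls.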
# TRPV1 agonist – HTS Assay for Compounds that Act as Agonists of the Vanilloid Receptor 1. actives 0.19% (n = 320,000). AID 540275, 2011. TRPV1-expressing cells, Fluo-8 calcium influx, agonist mode. activation, % at 8.33 µM; in the data active = activation above about 80%; inconclusive = between about 30% and that limit; also: 0% is about no effect
#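 Cells expressing TRPV1 were dye-loaded with Fluo-8 and read kinetically: 10 s baseline, 3 min after compound (agonist portion), then 2 min after EC20 capsaicin (allosteric enhancer portion). Calcium-bound dye fluorescence at 480/520 nm.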
# TRPV1 PAM – HTS Assay for Compounds that Act as Potentiators of the Vanilloid Receptor 1. Transient receptor potential cation channel subfamily V member 1 (Homo sapiens), Q8NER1. TRPV1-expressing cells, Fluo-8 calcium influx, capsaicin EC20 potentiation. potentiation, % at 8.33 µM. actives 0.02% (n = 320,000). AID 540277, 2011; in the data active = potentiation above about 80%; inconclusive = between about 30% and that limit; also: 0% is about no effect
#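 Fluo-8 calcium influx in TRPV1-expressing cells, kinetic read (ex 480/em 520 nm). Compound added and read 3 min for agonist activity, followed by capsaicin at EC20 final and 2 min further read for enhancement.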
# KCNH2 3.1 block – qHTS for Inhibitors of KCHN2 3.1: Mutant qHTS; Potassium voltage-gated channel subfamily H member 2, brain isoform KCNH2 3.1 (human); U2OS KCNH2 3.1, thallium flux FluxOr; stronger effect = lower value; activity change, % (tested at about 1.8 µM); actives 0.95% (n = 340,000);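 active = maximum activity change below -70%; inconclusive = maximum activity change from -70% to -50%; inactive = maximum activity change above -50%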;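 also: thallium influx rate constant from kinetic fluorescence after stimulation buffer; % is scaled to controls: 0 for no effect and ±100 for the full control effect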
#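 FluxOr-based Tl+ influx in U2OS cells transduced with KCNH2 3.1 virus; rate constants normalized to DMSO controls.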
# * marks the source's active call; other numbers are inactive results; ? = inconclusive; nt = no result given. Compounds with a hit are over-represented: about 1.3% of the library has one in this group of screens.
SMILES,hERG WT inh,TRPV1 agonist,TRPV1 PAM,KCNH2 3.1 block
CCN(CC)C(=O)c1[nH]cnc1C(=O)NCC(=O)OCc1ccccc1,-5,-1,-17,37
CN(C1=C(NC(=O)c2ccc(Cl)cc2)C(=O)c2ccccc2C1=O)c1ccccc1,-153*,9,-2,-98*
Cc1c(C(=O)NCCN2CCCC(O)C2)oc2c(F)cccc12 (stereo unspecified),12,0,8,10
COc1cccc(CNC(=S)Nc2ccc(Cl)cc2C)c1,-3,81*,-23,-7
COc1ccc(C(=O)C2CCCN(Cc3cn(C)nc3-c3ccccc3)C2)cc1F (stereo unspecified),21,3,2,-71*
O=C(Nc1ccc(N2CCCCCC2)cc1)c1cccc(S(=O)(=O)N2CCOCC2)c1,-6,87*,-2,-8
CCC(CC)c1nnc(NC(=O)C2CSC3(C)CCC(=O)N23)s1 (stereo unspecified),2,-3,-8,7
O=C(NCc1ccco1)C1CCN(c2nc3ccccc3n2Cc2ccccc2F)CC1,?,-1,-4,-105*
O=C(NCc1ccccn1)c1ccccc1OCc1ccc(F)cc1,0,14,-1,-101*
CCNCCC(CCC(C)C)c1ccc2c(c1)OCO2 (stereo unspecified),-79*,-10,8,-99*
CCOC(=O)c1ccc(NC(=O)CSc2nc(-c3cccs3)cc(C(F)(F)F)c2C#N)cc1,nt,-1,-7,nt
CCOc1ccc(N2CC(O)(c3ccc(F)cc3)[N+]3=C2CCCC3)cc1 (stereo unspecified),-49,-1,2,-104*
COc1ccccc1C(=O)NNC(=O)CN(C)S(=O)(=O)c1ccc(Cl)cc1,-4,nt,nt,4
COc1cccc(O)c1CN1CCC(C(=O)Nc2ccc(-c3cccc(C)c3)cc2)CC1,-42,3,1,-99*
COc1cccc(-c2onc3ccc(C(C)=O)cc23)c1,4,4,0,8
CC1(C)N=C(N)N=C(N)N1c1cccc(C#N)c1,37,nt,nt,14
O=C1C(CO)C(CO)C(CO)C1CO (stereo unspecified),0,nt,nt,-1
COc1cccc(NC(=O)c2ccnc(N3CCC(C(=O)NCc4ccccc4OC)CC3)c2)c1,-1,6,-9,-109*
COc1ccc(C)cc1S(=O)(=O)N(C)CC(=O)NCc1ccncc1,1,2,19,-9
CCOc1ccc(C(=O)Nc2cc(-c3nc4ccccc4[nH]3)ccc2C)cc1[N+](=O)[O-],-31,0,13,-86*
N#Cc1ccc(S(=O)(=O)N2CCCN(c3ccc(C(F)(F)F)cn3)CC2)cc1,36,81*,-25,-32
O=c1oc2c(CN3CCCCC3)c(O)ccc2cc1-c1nc2ccccc2[nH]1,7,85*,-33,-7
Cc1cccc(N2CCN(CC(O)COCc3cccs3)CC2)c1C (stereo unspecified),-80*,1,-1,-98*
O=C(Nc1ccc(C(F)(F)F)cc1)C(Cc1ccccc1)n1cccc1 (stereo unspecified),nt,?,-26,nt
CCCC(=O)N(Cc1cc(=O)[nH]c2ccccc12)c1ccccc1C,4,-4,4,7
SMILES,hERG WT inh,TRPV1 agonist,TRPV1 PAM,KCNH2 3.1 block
CCc1nnc(NC(=O)CSc2ccc(-c3ccc(-n4cccn4)cc3)nn2)s1,5,5,5,-22
COc1ccc(CCNC(=O)c2ccc(=O)[nH]c2)cc1,0,-1,2,-71*
COc1cccc(NC(=O)CN(C)C(=O)C(C)Sc2ccccc2)c1 (stereo unspecified),4,4,-13,13
CCOC(=O)/C(=C\c1ccc(OC(F)F)cc1)C1=Nn2c(nnc2-c2ccc(Cl)cc2)SC1,-78*,8,13,-70*
CN(C(=O)CSC(=O)c1ccccc1)c1ccccc1,14,7,5,22
COc1ccc(C(CNC(=O)c2ccc(S(=O)(=O)N3CCCC3)cc2)N(C)C)cc1OC (stereo unspecified),7,1,1,0
Cc1ccc(-c2nc3ccccn3c2NCc2ccc3c(c2)OCO3)cc1,-14,2,19,-92*
